Laboratory results reported in PubChem BioAssay AID720690 (Broad Institute, 2013).
Potency and affinity values are given separately. Values without a mark were called inactive.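 The calls were made as follows: active = every repeat run showing a signal drop whose fitted half-maximal concentration is at most twice the top tested concentration; inconclusive = repeat runs disagree, or flat partial drop, or poor fit; inactive = the rest.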

Test: HEK293T cytotoxicity, dose response, cytotoxicity control for miR-122 modulator project, cell-based, activator set, cherry-pick (AID 720690);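 also: 0% = neutral control wells and -100% = MG132 cytotoxic control wells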
Conditions: HEK293T viability, CellTiter-Glo luminescence, 48 h; series mostly up to 26 µM; activity change, negative = cytotoxicity: at the top concentration

Compound | activity change, negative = cytotoxicity
COC(=O)C[C@H]1CC[C@@H]2[C@@H](COc3ccc(NC(=O)c4cscn4)cc3C(=O)N2C)O1 | -6.16%
CN1C(=O)c2cc(NC(=O)c3ccc(F)cc3)ccc2OC[C@@H]2O[C@@H](CC(=O)O)CC[C@@H]21 | 11%
C[C@@H]1CN([C@H](C)CO)S(=O)(=O)c2ccc(-c3ccc(C(=O)N(C)C)cc3)cc2O[C@@H]1CN(C)C(=O)C1CCC1 | 0.607%
CCOC(=O)c1ccc(NC(=O)c2ccc(CN3CCOCC3)cc2)cc1 | -13.2%
CCCCN(CCCC)C(=O)CN(C)S(=O)(=O)c1ccc2c(c1)n(C)c(=O)c(=O)n2C | 43.1%
CC(=O)N1[C@@H](CO)[C@@H](c2ccccc2)[C@@H]1CNC(=O)CN1CCOCC1 | -2.04%
CC(=O)N1[C@H](CO)[C@@H](c2ccccc2)[C@H]1CN(C)C(=O)CN1CCOCC1 | -3.31%
CCC(=O)N1[C@H](CN(CC)C(=O)c2ccccc2)[C@@H](c2ccccc2)[C@@H]1CO | -9.62%
C/C=C/c1ccc([C@@H]2[C@@H](CO)N(C(C)=O)[C@@H]2CN(C)C(=O)c2ccccn2)cc1 | -11.1%
CN1CCN(c2ccc(Cl)cc2NC(=O)c2ccc(S(=O)(=O)N3CCCCCC3)cc2)CC1 | -2.63%
CN1C(=O)c2cc(NC(=O)c3cccs3)ccc2OC[C@@H]2O[C@@H](CC(=O)O)CC[C@@H]21 | -5.79%
CN1C(=O)c2cc(NC(=O)Nc3ccccc3Cl)ccc2OC[C@H]2O[C@H](CC(=O)O)CC[C@H]21 | 8.14%
COc1ccc(NS(=O)(=O)c2ccc(NC(=O)C(C)(C(F)(F)F)C(F)(F)F)cc2)nn1 | 5.66%
CC(=O)N1[C@H](CO)[C@@H](c2ccccc2)[C@H]1CN(CC(C)C)C(=O)c1ccccn1 | 7.05% [at 23.5 µM]
CO[C@@H]1CN(C)C(=O)c2ccc(NS(C)(=O)=O)cc2OC[C@H](C)N(C(=O)CN(C)C)C[C@@H]1C | -6.2%
COCC(=O)N1[C@H](CO)[C@H]2c3ccccc3N(C(=O)C3CC3)C[C@H]21 | -4.49%
COCC(=O)Nc1ccc2c(c1)C(=O)N(C)[C@@H]1CC[C@@H](CC(=O)NC3Cc4ccccc4C3)O[C@@H]1CO2 | 3.1% [at 23.5 µM]
O=C(CN1CCOCC1)NC[C@@H]1N[C@@H](CO)[C@@H]1c1ccc(-c2ccccc2)cc1 | -1.74% [at 23.5 µM]
O=C(c1cccnc1)N1C[C@H]2[C@@H](c3ccccc31)[C@H](CO)N2C(=O)Nc1ccccc1 | 0.123%
C[C@H](CO)N1C[C@H](C)[C@@H](CN(C)Cc2ccc(-c3ccccc3)cc2)Oc2ncc(C#CCN(C)C)cc2C1=O | -27.3%

Compound | activity change, negative = cytotoxicity
CN1C(=O)c2cc(NS(=O)(=O)c3cccc(F)c3)ccc2OC[C@@H]2O[C@@H](CC(=O)O)CC[C@@H]21 | 10.7% [at 23.5 µM]
COc1ccc2[nH]c(=O)c(COC(=O)c3ccco3)cc2c1 | -0.84%
CN1C(=O)c2cc(NC(=O)c3cccc(F)c3)ccc2OC[C@H]2O[C@H](CC(=O)NC3CCC3)CC[C@H]21 | -6.32%
CN1C(=O)c2cc(NC(=O)c3cccs3)ccc2OC[C@H]2O[C@H](CC(=O)NCCN3CCCCC3)CC[C@@H]21 | 4.88%
Cc1ccc(NCC(=O)c2ccccc2)cc1Cl | 21.2%
CNC(=O)C[C@H]1CC[C@@H]2[C@H](COc3ccc(NC(=O)Nc4cccc(F)c4)cc3C(=O)N2C)O1 | -6.54%
CN1C(=O)c2cc(NC(=O)Nc3cccc(Cl)c3)ccc2OC[C@@H]2O[C@H](CC(=O)NCCc3ccncc3)CC[C@H]21 | 15.3%
CNC(=O)C[C@H]1CC[C@@H]2[C@H](COc3ccc(NC(=O)Nc4ccc(F)c(F)c4)cc3C(=O)N2C)O1 | 3.16%
C[C@@H]1CN([C@@H](C)CO)S(=O)(=O)c2ccc(C3=CCCCC3)cc2O[C@@H]1CN(C)C(=O)Nc1ccc2c(c1)OCO2 | -10.2%
COCCNC(=O)C[C@H]1CC[C@@H]2[C@H](COc3ccc(NC(=O)c4cnccn4)cc3C(=O)N2C)O1 | -7.42% [at 23.5 µM]
CN(C)c1ncnc2c1ncn2C1OC(CO)C(O)C1O (stereo not given) | -19.5%
CC(=O)N(C)C[C@@H]1[C@@H](c2ccccc2)[C@H](CO)N1C(=O)C1CCC1 | -7.02%
C[C@@H]1CN([C@@H](C)CO)S(=O)(=O)c2ccc(/C=C/c3ccccc3)cc2O[C@@H]1CN(C)C(=O)c1cccnc1 | -12.1%
N#Cc1cccc(NC(=O)Nc2cccs2)c1 | -33.5%
COc1cc(N)c(Cl)cc1NC(=O)c1ccccc1 | -16.9%
CN(C)C(=O)C[C@@H]1CC[C@@H]2[C@@H](COc3ccc(NC(=O)C4CC4)cc3C(=O)N2C)O1 | 6.71%
COc1ccc(-c2c(C)nn3c(N)c(-c4ccccc4)cnc23)cc1OC | 21.1%
O=C(NC[C@@H]1N[C@@H](CO)[C@H]1c1ccccc1)C1CCC1 | -1.63%
CN(c1ccccc1)S(=O)(=O)c1ccc(C(=O)Nc2cccc(S(=O)(=O)N3CCOCC3)c2)cc1 | -26.8%
COc1ccc2[nH]c(C(=O)O)c(NS(=O)(=O)c3ccc(Cl)s3)c2c1 | -13.1%
